From PubChem BioAssay (NCATS)
“And” between values parts separate entries of the source, which are not always exact repeats. Equal values may be shown once. Results filed as inconclusive are left out. The source made the active and inactive calls. The call rests on the fitted dose curve.

Test: qHTS Assay for Lipid Storage Modulators (AID 1519); on activity change, negative = inhibition: on the % scale 0 is the no-effect control and ±100 the full control effect
Conditions: Drosophila S3 cells, BODIPY lipid droplet/cell ratio, laser cytometry, cells loaded with oleic acid
Excerpt: NIH Molecular Libraries Probe Production Centers Network [MLPCN]
NIH Chemical Genomics Center [NCGC]
Assay Submitter (PI): Beller, Mathias; Max-Planck-Institut fur Biophysikalische Chemie
NCGC Assay Overview: Storing lipids as a reservoir for energy or the anabolism of elementary metabolites is a common feature of probably all cells and is conserved from bacteria to humans. The universal cellular lipid storage organelle is the so-called lipid storage droplet (LD). Although ubiquitous, LDs share a simple structure composed of a hydrophobic core that harbors the storage lipids, which is shielded by a droplet-specific phospholipid monolayer to which proteins are attached. The current model of LD biogenesis involves an incorporation of the lipid core into the membrane leaflets of the endoplasmic reticulum (ER) followed by a subsequent budding-like maturation of a LD, which ultimately pinches off. Once released, LD volume can increase by localized lipogenesis or fusion of existing droplets. Storage lipids are re-mobilized enzymatically by lipase activity. Lipase regulation in the adipocyte is heavily studied and involves multiple components including catecholamine signaling, the LD-associated proteins Perilipin and comparative gene identification-58 (CGI-58) and at least two lipases named hormone sensitive lipase (HSL) and adipocyte triglyceride lipase (ATGL). LD regulation outside of the adipocyte is poorly understood and only few components are known. However, there is an urgent need to learn more about ectopic fat depots as mislocalized storage of lipids, for example in the liver or muscle, is an eminent health problem associated with insulin resistance or the metabolic syndrome. We developed a laser-scanning cytometer assay to enable 1,536-well screening and combined the results of the small molecules screen with an RNAi database based on lipid storage.
NCGC Assay Protocol Summary:
We dispensed 4 uL of cells at 1.25 x 10^6 cells/mL into LoBase Aurora COC 1,536-well plates (black walled, clear bottom) with a bottle-valve solenoid-based dispenser (Aurora) to obtain 5,000 cells/well. Triacsin C (Sigma-Aldrich T-4540), an inhibitor of long-chain fatty acyl CoA synthetase that blocks synthesis of triglycerides, was used as a positive control for lipid under-storage. A total of 23 nL of compound solution of different concentrations were transferred to the assay plates using a Kalypsys pin tool equipped with a 1,536-pin array containing 10-nL slotted pins (FP1S10, 0.457-mm diameter, 50.8 mm long; V&P Scientific). One microliter of oleic acid (400 uM) was added, and the plate was lidded with stainless steel rubber gasket lined lids containing pinholes. […] Fluorescence was detected by excitation of the fluorophores with a 488-nm laser on an Acumen Explorer (TTP Lab Tech). The total intensity in channel 1 (500-530 nm) reflected lipid droplet accumulation. […] The ratio of the total intensity in PMT channel 1 over total intensity of channel 3 was also calculated. Percent activity was computed relative to an internal control (100% inhibited lipid droplet deposition due to the presence of 20 uM Triacsin C), which was added to 32 wells/plate.

[1] = measured here: cell count channel max response
[2] = measured here: lipid channel max response

Row | SMILES | activity change, negative = inhibition (at 25.7 µM (top of the series)) | max response [1] | max response [2] | activity change, negative = inhibition (at 57.5 µM (top of the series))
1 | Cc1ncc(CO)c(CO)c1O | -0.151% (inactive) | 0.978% | -0.91% | 
2 | CN(C(=O)C(Cl)Cl)c1ccc(OC(=O)c2ccco2)cc1 | -19.5% (inactive) | -11.9% | -28.6% | 
3 | CCOC(=O)NNc1nncc2ccccc12 | 0.543% (inactive) | -3.66% | -3.48% | 
4 | NC(N)=NCCCCN=C(N)N | -0.421% (inactive) |  |  | -1.91% (inactive) and 4.1% (inactive) and 0.28% (inactive)
5 | O=C(CCCCC(=O)Nc1c(I)cc(I)c(C(=O)O)c1I)Nc1c(I)cc(I)c(C(=O)O)c1I | -0.504% (inactive) | -3.67% | -4.34% | 
6 | OC(CCCN1CCCCC1)(c1ccccc1)c1ccccc1 | -0.646% (inactive) | 10.3% | 9.61% | 
7 | Nc1ncnc2nc[nH]c12 |  | 12.7% | 22.5% | 6.5% (inactive)
8 | COc1cccc2c1[C@@H]1CN(CCCCn3c(=O)[nH]c4c(sc5ncc(-c6ccccc6)nc54)c3=O)C[C@@H]1CO2 |  | 7.98% | 9.55% | 0.568% (inactive)
9 | OCc1c[nH]c2ccccc12 |  | 0.192% | 7.12% | 3.03% (inactive)
10 | Brc1ccc([C@H]2CN3CCSC3=N2)cc1 |  | -9.46% | -7.25% | 0.192% (inactive)
11 | CCN(CC)CCOc1ccc(/C(=C(\Cl)c2ccccc2)c2ccccc2)cc1 |  | 9.36% | 11.5% | -1.21% (inactive)
12 | Cn1cnc2c(NCc3ccccc3)nc(NCCO)nc21 |  | -34.4% | -34.7% | -0.56% (inactive)
13 | Cc1ccc(O)cc1 |  | 10.2% | 20.7% | 6.36% (inactive)
14 | COC(=O)c1c(Cl)c(Cl)c(C(=O)OC)c(Cl)c1Cl |  | 15.4% | 24.6% | 5.84% (inactive)
